From PubChem BioAssay
Compounds with a hit are over-represented: about 21% of the library has one in this group of screens.
Shiga inhibitor: inhibitors of Shiga toxin in Vero cells | hit rate 9.2% among 290,000 | inhibition, % at 38.7 µM | AID 2315 | Vero cells, Shiga toxin protein synthesis inhibition reporter; in the data active means inhibition mostly above about 28%, no sharp cut-off; inactive means mostly below about 43%; further: 0% is about no effect
Pf growth 96h: P. falciparum growth inhibition at 96 hours; P. falciparum luciferase reporter growth, 96 h; Potency, µM (series often up to 28.7 µM), for the others: at the highest dose activity change, negative = inhibition, most hits filed as inhibitors; hit rate 6.9% among 320,000; AID 504834; further: potency means the concentration at half of the fitted maximal effect; on the % scale 0 is the no-effect control and ±100 the full control effect
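Two parasite generations (96 h, 37 C, 5% CO2) of compound exposure in infected erythrocytes (0.05% parasitemia, 2% hematocrit). Luciferase-reporter P. falciparum; decreased luminescence indicates inhibited growth, aimed at apicoplast-acting delayed death.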
Cycloheximide cs: affects cycloheximide protein synthesis inhibition readout, counter-screen. cell reporter, cycloheximide protein synthesis inhibition counterscreen. max response, %. hit rate 12% among 300,000; in the data active means max response mostly above about 13%, no sharp cut-off; inactive means mostly below about 14%; further: read at 38.3 µM for the half of the compounds with a filed dose; 0% is about no effect
Sm TGR inh: S. mansoni TGR enzyme inhibition. Potency, µM (titrated, usually from 114 µM), without a hit: top-dose activity change, negative = inhibition, hits mostly inhibitors. purified TGR, DTNB reduction, TNB absorbance 405 nm. hit rate 3% among 360,000; further: potency means the concentration at half of the fitted maximal effect; on the % scale 0 is the no-effect control and ±100 the full control effect; nearly all actives have a fitted effect of over 60% in size
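Kinetic colorimetric format: TGR-catalysed, NADPH-driven DTNB reduction monitored via TNB absorbance. Enzyme dispensed at 20 nM; compound exposure 15 min at room temperature before reaction start.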
NS1 function inh: blocks influenza NS1 protein function | Potency, µM (series often up to 46.1 µM), for inactives: top-dose activity, positive = more growth | hit rate 0.4% among 270,000 | AID 2326; calls by dose curve; further: potency means the concentration at half of the fitted maximal effect; actives are rising curves; nearly all actives have a fitted effect of over 50% in size
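OD600 was taken as the measure of yeast growth restored by compound in an NS1-expressing S. cerevisiae strain. Cells had been washed out of glucose medium and diluted 1:100 into galactose -URA medium, pH 6.0.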
Pf growth 48h: inhibits P. falciparum growth in the first generation, 48 h; Potency, µM (highest dose often 28.7 µM), without a hit: top-dose activity change, negative = inhibition, hits mostly inhibitors; P. falciparum luciferase growth in erythrocytes, 48 h; AID 504832; hit rate 5.9% among 310,000; further: potency means the concentration at half of the fitted maximal effect; on the % scale 0 is the no-effect control and ±100 the full control effect
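In quantitative HTS format, infected erythrocytes bearing luciferase-reporter parasites were treated for a single generation at 37 C. Luminescence after adding detection reagent served as the growth measure.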
* = called active by the depositor; ? = inconclusive; · = no result given; ! = not confirmed by another sample. Unless noted, the call rests on the fitted dose curve; in most records, active means well fitted curve in the direction sought with a large enough effect; inconclusive means small, poorly fitted or top-dose-only effect, or another doubt; inactive means no such curve, though single readings can be large; an effect the other way counts as inactive or inconclusive.

SMILES	Shiga inhibitor	Pf growth 96h	Cycloheximide cs	Sm TGR inh	NS1 function inh	Pf growth 48h
CN(c1ccc(C(=O)Nc2ccccn2)cc1)S(=O)(=O)c1ccccc1	90.0*	?	32.0*	·	-13.4%	16.7%
CCn1ccnc1CNC(=O)C1CCC(=O)N(Cc2ccccc2F)C1 (centres undefined)	-3.8	11.7µM*	-0.6	-21.0%	4.0%	-1.1%
Cc1cccc(C)c1NC(=O)CNC(=O)CN1C(=O)NC2(CCc3ccccc32)C1=O (centres undefined)	·	10.8%	·	16.6%	·	0.6%
C/C(=N\NC(=O)COc1ccc(C(C)(C)C)cc1)c1ccc(N2CCOCC2)cc1	-30.4	?	24.0*	12.4%	3.9%	2.0%
Cc1ccc(N(CC(=O)NCCc2ccccc2)S(=O)(=O)N(C)C)cc1	·	·	·	-3.2%	·	·
CC(C)n1c(=O)c(C=Nc2ccc(F)cc2)c(O)n(Cc2ccco2)c1=O	45.0	?	6.0	3.3%	0.7%	14.7µM*
COc1ccc(CC(=O)NCc2nnc(SCc3ccc(C)cc3)n2C)cc1	-4.3	-18.3%	-1.3	1.2%	-5.8%	3.3%
Cc1csc2nc(CSc3ccc(Cl)cc3)cn12	78.5*	3.7µM*	48.9*	?	-40.2%	119.7%
Cc1cccc(NC(=O)NCCn2c(=O)oc3ccc(C)cc32)c1	·	·	·	0.6%	·	·
CCCCn1cnc2c(sc3nc4c(cc32)CSC(C)(C)C4)c1=O	55.1*	218.0%	77.9*	-0.1%	4.2%	150.1%
NNC(=O)c1ccc(Cn2cc(Cl)cn2)cc1	13.1	?	-3.9	-2.0%	4.8%	0.4%
CCc1ccc(N2C(=O)NC(=O)/C(=C/c3cccn3CCOc3ccc(C)cc3)C2=O)cc1	-2.9	47.8%	12.7*	-14.6%	7.0%	29.2%
CS(=O)(=O)N1CCCC(C(=O)Nc2ccc(F)c(F)c2)C1 (centres undefined)	·	12.9%	·	-3.4%	·	23.3%
CCCCC(=O)Nc1nc(C)c(-c2csc(Nc3ccccc3OC)n2)s1	-4.2	?	2.0	-23.6%	18.3%	?
O=C(OCn1ncc(Cl)c(Cl)c1=O)c1ccc(F)cc1	-23.8	?	-7.7	7.08µM*	-102.8%	?
Cc1cccc(-n2ncc3c(Nc4ccc(Oc5ccc(Cl)cc5)cc4)ncnc32)c1	·	·	·	16.2%	·	·
